Source: PubChem BioAssay
ABHD5-PLIN5 inh – blocks binding of human ABHD5 to perilipin-5. inhibition, % at 4 µM. AID 602281. actives 0.78% (n = 360,000). Split G. princeps luciferase complementation, luminescence, 4 h. Q00G26+Q8WTS1;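 active = inhibition above the mean inhibition across every tested compound plus 3 SD, cut at about 22% in these data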;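 note: 0% = DMSO only wells and the 100% control is not disclosed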
TRPM1 prom inh – MITF TRPM1 promoter inhibition in SK-MEL-5 cells; inhibition, % at 12.5 µM; actives 0.83% (n = 330,000); AID 488899; SK-MEL-5 TRPM1 promoter luciferase, 24 h;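 active = mean inhibition across replicates of 60% or more, whatever share of single replicates reaches that level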
HIF-2a inh – inhibitors of HIF-2a. 786-0 RCC cells HIF-2a reporter, luciferase luminescence, overnight. inhibition, % at 18.8 µM. actives 0.72% (n = 360,000);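 active = inhibition of the luminescence signal of 40% or more relative to plate controls, in a single-dose primary screen at 18.75 µM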
KKLEB tox – counter-screen for CF NF-kB inhibitors: cytotoxicity; KKLEB CF airway cells viability, ATPlite luminescence, overnight; stronger effect = lower value; cells stimulated with P. aeruginosa culture filtrate; activity change (cytotoxicity), % at 5 µM; actives 0.36% (n = 360,000);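 active = corrected activity change at or below -50% at 5 µM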
Peg3 promoter – reduces Peg3 promoter-driven luciferase expression in HeLa. HeLa PEG-Prom luciferase reporter, luminescence, overnight. inhibition, % at 20 µM. actives 1.7% (n = 360,000). AID 588405;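 active = inhibition of at least 50% at 20 µM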
CF NFkB block – blocks PAF-induced NF-kB reporter in cystic fibrosis cells. KKLEB NF-kB-GFP reporter, GFP fluorescence overnight. inhibition, % at 5 µM. actives 0.86% (n = 360,000);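 active = at least 50% inhibition at 5 µM, scaled per plate between neutral and stimulator controls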;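 note: PAF is a Pseudomonas aeruginosa culture filtrate used as stimulus; plate controls were PAF-stimulated DMSO wells for no effect and unstimulated DMSO wells for full effect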
Mdm2 MdmX conf – Mdm2/MdmX (human) interaction inhibition, confirmed; actives 99% (n = 740); SaOS-2 split-luciferase Mdm2/MdmX complementation, luminescence; shares compounds with HIF-2a inh; inhibition, % at 8 µM; AID 504601;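 active = mean inhibition of the luminescence signal across two replicates at or above 26 percent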
HIF-2a inh conf – HIF-2a inhibition, single concentration confirmation; shares compounds with HIF-2a inh; 786-0 RCC cells, HIF-2a luciferase reporter luminescence, overnight; inhibition, % at 18.8 µM; actives 56% (n = 1,800); AID 651580;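 active = mean inhibition across four replicates of at least 40 percent at the single tested concentration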
HIF-1a counter – counter-screen for HIF-2a inhibitors: HIF-1a inhibition in MiaPaCa-2 cells; actives 72% (n = 1,800); MiaPaCa-2 HIF-1a luciferase reporter, desferoxamine, overnight; inhibition, % at 18.8 µM; shares compounds with HIF-2a inh;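 active = mean inhibition of the reporter signal across four replicates at the single tested dose of 50% or more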
Numbers without * were called inactive. Compounds with a hit are over-represented: about 3.1% of the library has one in this group of screens.

`CC(C)(C)c1cc(/C=N/O)cc(C(C)(C)C)c1O` gave ABHD5-PLIN5 inh -7.4, TRPM1 prom inh -4.2, HIF-2a inh 42.8*, KKLEB tox 1.4, Peg3 promoter 8.4, CF NFkB block 37.7, HIF-2a inh conf 25.7 and HIF-1a counter 48.9.
`CS(=O)(=O)c1ncc(Cl)c(C(=O)Nc2ccc3ccccc3c2)n1` gave ABHD5-PLIN5 inh 77.4*, TRPM1 prom inh 103.7*, HIF-2a inh 94.8*, KKLEB tox -99.6*, Peg3 promoter 106.4*, CF NFkB block 89.1*, HIF-2a inh conf 97.3* and HIF-1a counter 91.5*.
Screening CC(=O)N1CCN(CCS(=O)(=O)c2ccc(Br)cc2)CC1 returned ABHD5-PLIN5 inh -1.5, TRPM1 prom inh 1.1, HIF-2a inh -7.8, KKLEB tox 6.4, Peg3 promoter 3.6 and CF NFkB block -19.8.
Screening COc1ccc2cc1Oc1ccc(cc1)C[C@H]1c3cc(c(OC)cc3CCN1C)Oc1c(OC)c(OC)cc3c1[C@H](C2)N(C)CC3 returned ABHD5-PLIN5 inh 3.2, TRPM1 prom inh 95.4*, HIF-2a inh 10.5, KKLEB tox -14.5, Peg3 promoter 92.8*, CF NFkB block 27.0 and Mdm2 MdmX conf 102.2*.
Screening CCCOc1ccc(-c2c(=O)n(OCC(=O)OCC)c3ccccc3[n+]2[O-])cc1 returned ABHD5-PLIN5 inh -2.0, TRPM1 prom inh -63.0, HIF-2a inh -251.3, KKLEB tox -6.1, Peg3 promoter -186.6 and CF NFkB block -28.9.
For Nc1ccc(-c2cc3ccccc3oc2=O)cc1 the results were ABHD5-PLIN5 inh 2.2, TRPM1 prom inh 93.6*, HIF-2a inh 87.8*, KKLEB tox -4.7, Peg3 promoter 38.0, CF NFkB block 13.0, HIF-2a inh conf 97.8* and HIF-1a counter 84.1*.
`CC(C)CNS(=O)(=O)c1ccc(S(=O)(=O)N2CCC(N3CCCCC3)CC2)cc1` gave ABHD5-PLIN5 inh -8.6, TRPM1 prom inh -2.7, HIF-2a inh 3.2, KKLEB tox 1.9, Peg3 promoter 11.3 and CF NFkB block 1.8.
Screening O=C(CCl)Nc1cc2[nH]c(=O)[nH]c2cc1Br returned ABHD5-PLIN5 inh 2.5, TRPM1 prom inh 57.4, HIF-2a inh -5.5, KKLEB tox -19.9, Peg3 promoter 87.5*, CF NFkB block -22.3 and Mdm2 MdmX conf 103.5*.
For CCN(C(=O)CSc1nnc(C)n1-c1ccc(C)cc1)c1c(N)n(Cc2ccccc2)c(=O)[nH]c1=O the results were ABHD5-PLIN5 inh 3.0, TRPM1 prom inh -2.2, HIF-2a inh 12.6, KKLEB tox 13.3, Peg3 promoter -0.4 and CF NFkB block -8.9.
For N#CCCN(C(=O)CCl)c1cccc(Cl)c1 the results were ABHD5-PLIN5 inh 5.2, TRPM1 prom inh 37.0, HIF-2a inh 13.7, KKLEB tox -9.7, Peg3 promoter 53.8*, CF NFkB block 25.1 and Mdm2 MdmX conf 101.0*.
CC1(C)Cc2nc(Cl)c(C(N)=O)cc2CO1 was read as ABHD5-PLIN5 inh -6.4, TRPM1 prom inh 5.7, HIF-2a inh 12.3, KKLEB tox -16.4, Peg3 promoter 1.6 and CF NFkB block 15.4.
COc1ccc([N+](=O)[O-])c(S(=O)(=O)c2ccc(Cl)cc2)n1 was read as ABHD5-PLIN5 inh 39.2*, TRPM1 prom inh 70.6*, HIF-2a inh 60.5*, KKLEB tox -47.0, Peg3 promoter 104.8*, CF NFkB block 101.7*, Mdm2 MdmX conf 103.2*, HIF-2a inh conf 75.3* and HIF-1a counter 61.7*.
O=C(O)c1cc(N/N=C/c2ccc3c(c2)OCCO3)ccc1Cl was read as ABHD5-PLIN5 inh -1.5, TRPM1 prom inh 82.4*, HIF-2a inh 61.6*, KKLEB tox 9.8, Peg3 promoter -24.5, CF NFkB block 32.8, HIF-2a inh conf 79.9* and HIF-1a counter -53.2.
For Cc1ccc(S(=O)(=O)NNC(=O)c2ccncc2)cc1[N+](=O)[O-] the results were ABHD5-PLIN5 inh -4.3, TRPM1 prom inh 8.4, HIF-2a inh 11.4, KKLEB tox -3.2, Peg3 promoter 13.0 and CF NFkB block -14.9.
For O=C(CCl)N(c1ccccc1)C1CCS(=O)(=O)C1 (stereo not given) the results were ABHD5-PLIN5 inh 1.6, TRPM1 prom inh inconclusive, HIF-2a inh 30.7, KKLEB tox -2.2, Peg3 promoter 103.0*, CF NFkB block 9.1 and Mdm2 MdmX conf 103.2*.
For Cc1ccccc1NC(=O)c1ccc([N+](=O)[O-])o1 the results were ABHD5-PLIN5 inh 0.1, TRPM1 prom inh 5.8, HIF-2a inh 7.1, KKLEB tox -9.7, Peg3 promoter 12.7 and CF NFkB block 30.0.
Cn1c(/C=C/c2ccc(Cl)cc2)c([N+](=O)[O-])c(=O)n(C)c1=O was read as ABHD5-PLIN5 inh 22.0*, TRPM1 prom inh inconclusive, HIF-2a inh 62.8*, KKLEB tox 6.4, Peg3 promoter 15.2, CF NFkB block 26.7, HIF-2a inh conf 44.4* and HIF-1a counter 18.0.
For O=C1Cn2nnc(-c3ccccc3)c2C2c3ccccc3CCN12 (stereo not given) the results were ABHD5-PLIN5 inh 2.4, HIF-2a inh 7.7, KKLEB tox 11.7, Peg3 promoter 6.3 and CF NFkB block -16.4.
`O=C(O)c1cc(S(=O)(=O)Nc2ccc3c(c2)OCCO3)c(Cl)cc1Cl` gave ABHD5-PLIN5 inh -1.8, TRPM1 prom inh 12.5, HIF-2a inh 41.7*, KKLEB tox -5.2, Peg3 promoter 20.3, CF NFkB block 4.4, HIF-2a inh conf 54.4* and HIF-1a counter 70.6*.
`COc1ccc(/C=C/C(=O)c2cc(F)ccc2OC(=O)c2ccccc2)cc1OC` gave ABHD5-PLIN5 inh 14.4, TRPM1 prom inh inconclusive, HIF-2a inh 44.1*, KKLEB tox -20.3, Peg3 promoter 14.9, CF NFkB block 53.0*, HIF-2a inh conf 36.2 and HIF-1a counter 21.3.
Screening Cc1ccc(/C=C/C(=O)c2ccc(O)cc2)cc1 returned ABHD5-PLIN5 inh 1.5, TRPM1 prom inh -70.6, HIF-2a inh -209.6, KKLEB tox -9.1, Peg3 promoter -214.3 and CF NFkB block 2.8.
`CCCCOC(=O)/C=C\C(=O)OCCCC` gave ABHD5-PLIN5 inh 6.7, TRPM1 prom inh -9.1, HIF-2a inh 9.5, KKLEB tox -7.4, Peg3 promoter 6.9 and CF NFkB block -5.6.
